The source of these data is the supplement of paper PMC9262897, “Low-cost anti-mycobacterial drug discovery using engineered E. coli” (Nature Communications, 2022).

SMILES strings stand for the structures. Counter-ions that a name gives are not always drawn. ± gives the standard deviation of the averaged measurements.

One assay concerns E. coli TESEC Mtb Alr. Kind of assay: growth (OD600 after 10 h); higher = more growth (less inhibition). Conditions: arabinose 100 nM; compound 0.1 mM; raw OD600 reference: median of DMSO wells 0.413, cell-free background 0.052. The method, then: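 TESEC Mtb Alr E. coli (ΔaraC ΔtolC ΔentC Δalr ΔdadX, arabinose-inducible Mtb Alr) or the Alr+ wild-type control strain, grown in defined M9-fructose medium without D-alanine in 96-well plates with Prestwick library compounds at 0.1 mM and 1% DMSO. Low Alr induction is 0.1 µM arabinose and high induction is 10 mM arabinose.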
In the case of `CCC(=O)O[C@@](Cc1ccccc1)(c1ccccc1)[C@@H](C)CN(C)C` [Levopropoxyphene napsylate], the growth is 0.4145 ± 0.0027.
The same measure, in the same setting: to `COP(=O)(OC)C(O)C(Cl)(Cl)Cl` (centres undefined) [Trichlorfon] belongs 0.412 ± 0.012; to `CCN[C@@H](C)Cc1cccc(C(F)(F)F)c1` [Dexfenfluramine hydrochloride], 0.412 ± 0.0093.
For the compound `CN1C(=O)CCS(=O)(=O)C1c1ccc(Cl)cc1` (centres undefined) [Chlormezanone], the growth came out at 0.408 ± 0.011.
The compound `O=c1c2ccccc2[se]n1-c1ccccc1` [Ebselen] came in with a growth of 0.355 ± 0.009.
For `C[C@@H]1CN([C@H]2CC[C@](C#N)(c3ccc(F)cc3)CC2)CC[C@]1(C(=O)O)c1ccccc1` [Levocabastine hydrochloride], the growth was found to be 0.404 ± 0.017.
With `C[N+]12CCC(CC1)C(OC(=O)C(O)(c1ccccc1)c1ccccc1)C2` (centres undefined) [Clidinium bromide], the growth is 0.406 ± 0.015.
For the compound `C[C@]12CCC(=O)C(O)=C1CC[C@@H]1[C@@H]2CC[C@]2(C)C(=O)CC[C@@H]12` [Formestane], the growth came out at 0.373 ± 0.025.
Same read-out and setting: the value for `NCCCNCCSP(=O)(O)O` [Amifostine] was 0.402 ± 0.011; that for `CC(C)(N)Cc1ccccc1` [Phentermine hydrochloride] was 0.413 ± 0.014; that for `CN[C@@H]1C[C@@H](c2ccc(Cl)c(Cl)c2)c2ccccc21` [Indatraline hydrochloride] was 0.24 ± 0.15.
On the same count and under the same terms, the value for `C[C@@H]1CC[C@H]2[C@@H](C)C(=O)O[C@@H]3O[C@@]4(C)CC[C@@H]1[C@]32OO4` [Artemisinin] was 0.348 ± 0.0058; that for `CCCC[N+]1(C)[C@@H]2CC(OC(=O)[C@H](CO)c3ccccc3)C[C@H]1[C@@H]1O[C@@H]12` (some centres undefined) [Butylscopolammonium (n-) bromide] was 0.405 ± 0.0075; that for `O=P1(NCCCl)OCCCN1CCCl` (centres undefined) [Ifosfamide] was 0.417 ± 0.011.
For `CCN(C(C)=O)c1cccc(-c2ccnc3c(C#N)cnn23)c1` [Zaleplon], the growth came out at 0.411 ± 0.012.
In the case of `C[C@]12CCC(=O)C=C1CC[C@@H]1[C@@H]2C(=O)C[C@]2(C)C(=O)CC[C@@H]12` [Adrenosterone], the growth came to 0.406 ± 0.014.
Consider `CN1CCN(C(=O)OC2c3nccnc3C(=O)N2c2ccc(Cl)cn2)CC1` (centres undefined) [Zopiclone], for which the growth is 0.417 ± 0.009.
In the case of `O=C(O)CCCc1ccc(N(CCCl)CCCl)cc1` [Chlorambucil], the growth is 0.429 ± 0.0069.
In turn, `CCC1(C)CC(=O)NC(=O)C1` [Bemegride] yielded a growth of 0.4 ± 0.019.
As for `CCCCCC[C@H]1C(=O)O[C@H](C)[C@H](NC(=O)c2cccc(NC=O)c2O)C(=O)O[C@@H](C)[C@@H]1OC(=O)CC(C)C` [Antimycin A], the growth was determined as 0.363 ± 0.0093.
As to `CC(=O)OCC1=C(C(=O)O)N2C(=O)[C@@H](N)[C@H]2SC1` [Cephalosporanic acid, 7-amino], the growth turned out to be 0.408 ± 0.013.
Same read-out and setting: the value for `CC(N)C(O)c1ccccc1` (centres undefined) [Phenylpropanolamine hydrochloride] was 0.404 ± 0.016; that for `C[C@]12Cc3c[nH]nc3C[C@@H]1CC[C@@H]1[C@@H]2CC[C@@]2(C)[C@H]1CC[C@]2(C)O` [Stanozolol] was 0.409 ± 0.0083; that for `NC(=O)CN1CCCC1=O` [Piracetam] was 0.415 ± 0.011.
The compound `O=P1(N(CCCl)CCCl)NCCCO1` (centres undefined) [Cyclophosphamide] gave a growth of 0.4139 ± 0.003.

Still in this assay, the particulars now being: arabinose 10000000 nM; compound 0.1 mM; raw OD600 reference: median of DMSO wells […], cell-free background 0.052.
In turn, `CC(C)(C)NCC(O)c1ccccc1Cl` (centres undefined) [Tulobuterol] showed a growth of 0.341 ± 0.018.
Compound `Clc1ccc(C(OCCN2CCCCC2)c2ccccc2)cc1` (centres undefined) [Cloperastine hydrochloride] showed a growth of 0.147 ± 0.085.
For the compound `CN(C)C(=O)Oc1cc(OC(=O)N(C)C)cc(C(O)CNC(C)(C)C)c1` (centres undefined) [Bambuterol hydrochloride], the growth is 0.342 ± 0.015.
`C[C@@H]1C[C@@H]([C@H](O)CC2CC(=O)NC(=O)C2)C(=O)[C@@H](C)C1` [Cycloheximide] yielded a growth of 0.33 ± 0.013.
`CC(Cc1ccc(O)cc1)NCC(O)c1cc(O)cc(O)c1` (centres undefined) [Fenoterol hydrobromide]: the growth came to 0.344 ± 0.0099.
The same measure, in the same setting: to `COc1ccc(CCN)cc1OC` [Homoveratrylamine] belongs 0.316 ± 0.0066; to `C(#CCN1CCCC1)CN1CCCC1` [Tremorine dihydrochloride], 0.375 ± 0.023.
In turn, `O=C1CC[C@@]2(O)[C@H]3Cc4ccc(O)c5c4[C@@]2(CCN3CC2CC2)[C@H]1O5` [Naltrexone hydrochloride dihydrate] returned a growth of 0.335 ± 0.0091.
Compound `C[N+]1(C)CCCC(OC(=O)C(O)(c2ccccc2)c2ccccc2)C1` (centres undefined) [Mepenzolate bromide] showed a growth of 0.345 ± 0.014.
Compound `C1CCc2nnnn2CC1` [Pentylenetetrazole] had a growth of 0.367 ± 0.022.
In the case of `CC(=O)NC1CCSC1=O` (racemic) [N-Acetyl-DL-homocysteine Thiolactone], the growth was 0.35 ± 0.02.
`CNC(C)(C)Cc1ccccc1` [Mephentermine hemisulfate] yielded a growth of 0.381 ± 0.03.
On the same count and under the same terms, to `N[C@@H]1C[C@H]1c1ccccc1` [Tranylcypromine hydrochloride] belongs 0.371 ± 0.024; to `CC(NC(C)(C)C)C(=O)c1cccc(Cl)c1` (centres undefined) [Bupropion hydrochloride], 0.365 ± 0.0095.
As to `CCC(=O)O[C@@](Cc1ccccc1)(c1ccccc1)[C@@H](C)CN(C)C` [Levopropoxyphene napsylate], the growth was found to be 0.323 ± 0.013.
Still for that read-out and setting: the value for `COP(=O)(OC)C(O)C(Cl)(Cl)Cl` (centres undefined) [Trichlorfon] was 0.257 ± 0.17; that for `CCN[C@@H](C)Cc1cccc(C(F)(F)F)c1` [Dexfenfluramine hydrochloride] was 0.351 ± 0.026; that for `CN1C(=O)CCS(=O)(=O)C1c1ccc(Cl)cc1` (centres undefined) [Chlormezanone] was 0.367 ± 0.0068.
As for `O=c1c2ccccc2[se]n1-c1ccccc1` [Ebselen], the growth came out at 0.346 ± 0.0078.
As to `C[C@@H]1CN([C@H]2CC[C@](C#N)(c3ccc(F)cc3)CC2)CC[C@]1(C(=O)O)c1ccccc1` [Levocabastine hydrochloride], the growth was 0.321 ± 0.022.
The compound `C[N+]12CCC(CC1)C(OC(=O)C(O)(c1ccccc1)c1ccccc1)C2` (centres undefined) [Clidinium bromide] displayed a growth of 0.353 ± 0.019.
The same measure, in the same setting: to `C[C@]12CCC(=O)C(O)=C1CC[C@@H]1[C@@H]2CC[C@]2(C)C(=O)CC[C@@H]12` [Formestane] belongs 0.133 ± 0.017; to `NCCCNCCSP(=O)(O)O` [Amifostine], 0.352 ± 0.011.
In turn, `CC(C)(N)Cc1ccccc1` [Phentermine hydrochloride] yielded a growth of 0.36 ± 0.0095.
For the compound `CN[C@@H]1C[C@@H](c2ccc(Cl)c(Cl)c2)c2ccccc21` [Indatraline hydrochloride], the growth stood at 0.0505 ± 0.00096.
Consider `C[C@@H]1CC[C@H]2[C@@H](C)C(=O)O[C@@H]3O[C@@]4(C)CC[C@@H]1[C@]32OO4` [Artemisinin], for which the growth is 0.135 ± 0.025.
For `CCCC[N+]1(C)[C@@H]2CC(OC(=O)[C@H](CO)c3ccccc3)C[C@H]1[C@@H]1O[C@@H]12` (some centres undefined) [Butylscopolammonium (n-) bromide], the growth turned out to be 0.338 ± 0.021.
Still for that read-out and setting: the value for `O=P1(NCCCl)OCCCN1CCCl` (centres undefined) [Ifosfamide] was 0.359 ± 0.01.
In turn, `CCN(C(C)=O)c1cccc(-c2ccnc3c(C#N)cnn23)c1` [Zaleplon] showed a growth of 0.298 ± 0.011.
`C[C@]12CCC(=O)C=C1CC[C@@H]1[C@@H]2C(=O)C[C@]2(C)C(=O)CC[C@@H]12` [Adrenosterone] registered a growth of 0.2946 ± 0.0019.
`CN1CCN(C(=O)OC2c3nccnc3C(=O)N2c2ccc(Cl)cn2)CC1` (centres undefined) [Zopiclone] came in with a growth of 0.357 ± 0.01.
In turn, `O=C(O)CCCc1ccc(N(CCCl)CCCl)cc1` [Chlorambucil] yielded a growth of 0.326 ± 0.016.
Take `CCC1(C)CC(=O)NC(=O)C1` [Bemegride]: the growth came out at 0.363 ± 0.02.
`CCCCCC[C@H]1C(=O)O[C@H](C)[C@H](NC(=O)c2cccc(NC=O)c2O)C(=O)O[C@@H](C)[C@@H]1OC(=O)CC(C)C` [Antimycin A]: the growth was 0.319 ± 0.02.
Compound `CC(=O)OCC1=C(C(=O)O)N2C(=O)[C@@H](N)[C@H]2SC1` [Cephalosporanic acid, 7-amino] had a growth of 0.356 ± 0.011.
Same read-out and setting: the value for `CC(N)C(O)c1ccccc1` (centres undefined) [Phenylpropanolamine hydrochloride] was 0.345 ± 0.015.
Regarding `C[C@]12Cc3c[nH]nc3C[C@@H]1CC[C@@H]1[C@@H]2CC[C@@]2(C)[C@H]1CC[C@]2(C)O` [Stanozolol], the growth turned out to be 0.278 ± 0.018.
Compound `NC(=O)CN1CCCC1=O` [Piracetam] yielded a growth of 0.346 ± 0.018.
As for `O=P1(N(CCCl)CCCl)NCCCO1` (centres undefined) [Cyclophosphamide], the growth was found to be 0.314 ± 0.012.
